# From PubChem BioAssay
# Most compounds without a hit are left out; they make up all but 10% or so of the library.
# BAZ2B block – blocks human BAZ2B | Q9UIF8 | AlphaScreen BAZ2B-H3K14Ac peptide displacement | Potency, µM (series often up to 114 µM), inactives show top-dose activity change, negative = inhibition, actives largely listed as inhibitors | actives 4.4% (n = 360,000); further: potency means the concentration at half of the fitted maximal effect; on the % scale 0 is the no-effect control and ±100 the full control effect; nearly all actives have a fitted effect of over 60% in size
#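 AlphaScreen luminescence quantifies BAZ2B engagement of H3K14Ac peptide; the protein and biotinylated peptide are both at 50 nM final, buffer PBS pH 7.4 with 0.01% Tween-20, all steps at room temperature.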
# G9a block – G9a (human) methyltransferase inhibition; Q96KQ7; G9a H3K9 monomethylation, AlphaScreen, 2 h; Potency, µM (highest dose often 102 µM), without a hit: at the highest dose activity, negative = inhibition, actives largely listed as inhibitors; actives 8.8% (n = 350,000); AID 504332; further: potency means the concentration at half of the fitted maximal effect; on the % scale 0 is the no-effect control and ±100 the full control effect; nearly all actives have a fitted effect of over 75% in size
#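 Step 1: enzyme (final 20 nM) with compound, 15 min RT. Step 2: substrate peptide 500 nM and SAM 20 uM, 2 h RT. Step 3: anti-H3K9me1 antibody and AlphaScreen beads, 10 min, then plate read.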
# CtBP-E1A inh – inhibitors of CtBP/E1A interaction. AlphaScreen GST-E1A/His-CtBP binding, 1536-well; active compounds read low. AID 651724. actives 0.49% (n = 340,000). activity change, % (no concentration beside the values); in the data active means activity change below about -65%; inconclusive means mostly about -30% to -63%; further: on the % scale 0 is the no-effect control and ±100 the full control effect
#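 Homogeneous bead-based format: GST-tagged E1A captured on glutathione donor beads, His-tagged CtBP on nickel acceptor beads; compounds precede bead addition by 2 h at 37 °C.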
# JMJD2A Tudor – JMJD2A Tudor domain (human) inhibition | Potency, µM (doses to about 114 µM), for the others: at the highest dose activity change, negative = inhibition, hits mostly inhibitors | AID 504339 | actives 4.4% (n = 390,000) | AlphaScreen JMJD2A-Tudor / H3K4me3 peptide binding; further: potency means the concentration at half of the fitted maximal effect; on the % scale 0 is the no-effect control and ±100 the full control effect; nearly all actives have a fitted effect of over 50% in size
# Six1-Eya2 inh – Six1/Eya2 interaction inhibition; Q15475+O00167; AlphaScreen GST-Six1/His-Eya2 binding, biochemical; active compounds read low; activity change, % (test concentration not listed); actives 0.56% (n = 360,000); in the data active means activity change below about -65%; inconclusive means mostly about -30% to -63%; further: on the % scale 0 is the no-effect control and ±100 the full control effect
# Target sequence (O00167 whole entry, looked up): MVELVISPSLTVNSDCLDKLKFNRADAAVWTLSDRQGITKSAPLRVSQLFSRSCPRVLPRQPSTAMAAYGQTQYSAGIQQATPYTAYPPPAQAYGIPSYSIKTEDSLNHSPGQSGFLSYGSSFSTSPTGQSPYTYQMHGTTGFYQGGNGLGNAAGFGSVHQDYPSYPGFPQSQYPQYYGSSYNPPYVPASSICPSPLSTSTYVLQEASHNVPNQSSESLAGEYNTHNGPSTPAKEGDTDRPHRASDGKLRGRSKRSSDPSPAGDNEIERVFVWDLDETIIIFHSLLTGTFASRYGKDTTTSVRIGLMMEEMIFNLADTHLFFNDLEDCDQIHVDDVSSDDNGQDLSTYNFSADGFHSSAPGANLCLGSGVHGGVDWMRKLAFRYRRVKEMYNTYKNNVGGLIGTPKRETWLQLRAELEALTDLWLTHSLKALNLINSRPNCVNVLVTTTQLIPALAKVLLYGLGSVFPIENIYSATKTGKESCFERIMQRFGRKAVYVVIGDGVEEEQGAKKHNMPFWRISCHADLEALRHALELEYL
# Target sequence (Q15475 whole entry, looked up): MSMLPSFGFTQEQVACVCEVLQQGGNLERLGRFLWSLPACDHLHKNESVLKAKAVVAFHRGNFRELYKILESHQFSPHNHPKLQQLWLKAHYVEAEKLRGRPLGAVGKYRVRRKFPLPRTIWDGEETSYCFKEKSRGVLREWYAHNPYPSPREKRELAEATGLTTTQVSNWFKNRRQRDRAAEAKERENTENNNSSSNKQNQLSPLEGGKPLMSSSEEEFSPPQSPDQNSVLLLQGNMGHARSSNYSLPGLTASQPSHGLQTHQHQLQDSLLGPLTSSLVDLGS
#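 GST-Six1 + His-Eya2 (5X stock: 250/500 nM); Tris pH 8.0, 300 mM NaCl, 0.05% BSA, 0.02% Tween 20; GSH donor/Ni acceptor beads; 1 h 37 °C dark; AlphaScreen readout.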
# HP1b chromo inh – HP1-beta chromodomain-methylated histone interaction inhibition; P83916; AlphaScreen HP1-beta / biotin-H3K9me3 peptide binding; Potency, µM (top dose mostly 114 µM), for inactives: at the highest dose activity change, negative = inhibition, hits mostly inhibitors; actives 0.56% (n = 390,000); AID 540317; further: potency means the concentration at half of the fitted maximal effect; nearly all actives have a fitted effect of over 70% in size
#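 AlphaScreen: HP1-beta (50 nM) preformed 30 min with biotin-H3(1-18)K9me3 peptide (50 nM) in PBS pH 7.4, 0.01% Tween-20. Compound added for 30 min at RT, then streptavidin donor/nickel chelate acceptor beads (10 ug/mL) for 30 min.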
# * marks the source's active call; other numbers are inactive results; ? = inconclusive; . = no result given; [ ] = remark or other dose. Unless noted, the call rests on the fitted dose curve; in most records, active means well fitted inhibition curve with a large enough effect; inconclusive means small, poorly fitted or top-dose-only effect; inactive means no such curve, though single readings can be large or run the other way.
SMILES,BAZ2B block,G9a block,CtBP-E1A inh,JMJD2A Tudor,Six1-Eya2 inh,HP1b chromo inh
O=C(Nc1nc(-c2ccccn2)cs1)c1ccccc1-n1cnnn1,22.4µM*,10µM*,-98.1*,?,-90.6*,-14.7%
CCOC(=O)c1c2c3c(cccc3[nH]c1=O)C(=O)c1ccccc1-2,-19.3%,56.2µM*,?,-17.9%,?,21.8%
CC(C(=O)Nc1ccc(C(=O)O)c(O)c1)N1C(=O)/C(=C\c2ccco2)SC1=S (centres undefined),28.2µM*,14.1µM*,.,6.6%,?,20.7%
CCOC(=O)c1ccc(NC2=CC(c3ccc(F)cc3)N(c3ccc(C(=O)OCC)cc3)C2=O)cc1 (centres undefined),-14.5%,-7.8%[59 µM],.,-17.2%,.,-2.2%
O=C(Nc1nc2ccccc2n1CCN1CCOCC1)c1ccc(Cl)cc1,-3.7%,.,-17.9,-14.2%,-13.6,9.4%
Cc1ccc(S(=O)(=O)NCCC(=O)Nc2ccc(C)cc2C(=O)c2ccccc2)cc1,-32.1%,4.8%[59 µM],0.8,50.1µM*,-10.1,-6.9%
COc1ccc(/C(C)=N\Nc2nc(-c3ccccc3)cc(=O)[nH]2)cc1,11.0%,8.91µM*,-2.5,?,2.4,22.5%
O=[N+]([O-])c1ccc(N/N=C2\CC3CC=CC23)c([N+](=O)[O-])c1 (centres undefined),3.16µM*,14.1µM*,-16.1,14.1µM*,-69.1*,14.1µM*
COc1ccc2[nH]cc(CCNc3cc(-c4ccccc4OC)ncn3)c2c1,.,-7.6%[0.501 µM],.,.,.,.
Cc1onc(-c2ccccc2)c1-c1n[nH]c(=S)n1-c1ccc(C(=O)O)cc1,?,?,2.9,44.7µM*,6.7,29.0%
COc1ccc(OC)c(NC(=O)/C=C/c2ccc(S(=O)(=O)N3CCOCC3)cc2)c1,-25.9%,50.1µM*,1.2,-34.2%,-11.7,2.4%
Oc1ccc(-c2nc3ccc4ccccc4c3c3c2CCC3)cc1O,50.1µM*,?,7.9,?,?,?
CCOc1ccc(N)cc1OC,?,50.1µM*,0.0,?,-0.7,-18.3%
Cc1ccc(N/C=C(\C#N)c2ccc(OCCCF)cc2)cc1,?,44.7µM*,-0.4,-15.8%,-12.9,5.8%
C=CCSc1nc(C)cc(/C=C\c2ccccc2)c1C#N,3.3%,59.2%,20.9,15.6%,14.6,83.9%
O=C1c2ccccc2C(=O)c2c1ccc(O)c2O,.,-33.3%[2.33 µM],?,50.1µM*,-65.1*,7.08µM*
CN(C)CCNC(=O)c1cccc(-c2cc(NC=O)c3ncc(-c4cccc(C(F)(F)F)c4)n3c2)c1,.,.,-4.8,.,-11.3,.
CC(=O)n1cc(N(C(=O)CCl)c2ccccc2)c2ccccc21,-38.2%,.,6.5,-4.1%,-3.9,47.3%
COCCCNc1c2c3c(cccc3[nH]c1=O)C(=O)c1ccccc1-2,6.3%,-11.2%,?,16.6%,?,75.5%
COc1cc(/C=N/Nc2nc(C)nc3c2cnn3-c2ccccc2)ccc1O,-14.2%,-5.4%,-77.0*,-12.4%,-67.0*,13.4%
COc1cc(/C=N/NC(=O)C2=NNC(=O)C2C)ccc1O (centres undefined),?,?,6.1,?,-3.2,4.9%
O=C(COc1cccc2cccnc12)N/N=C/c1cccn1-c1ccc(F)cc1,28.2µM*,35.5µM*,-18.0,20µM*,-25.6,?
O=C(C1=C(O)C(=O)N(CCc2ccccc2)C1c1cccnc1)c1ccco1 (centres undefined),?,?,0.5,-17.7%,2.4,20.7%
CCOc1ccc(C(=O)c2cn(CC(=O)Nc3ccc4c(c3)OCO4)c3ccc(OC)cc3c2=O)cc1,-21.4%,?,.,-21.9%,.,6.7%
O=C(CCc1ccccn1)N1CCCC(Nc2cccc(F)c2)C1 (centres undefined),-2.7%,10.3%,-14.8,7.08µM*,6.1,29.1%
SMILES,BAZ2B block,G9a block,CtBP-E1A inh,JMJD2A Tudor,Six1-Eya2 inh,HP1b chromo inh
CN(C)CCN(C(=O)c1ccco1)c1nc2c(F)cc(F)cc2s1,-8.7%,0.2%[59 µM],.,-16.2%,.,20.4%
CCN(c1ccc(NC(=O)COC(=O)c2ccc3ccccc3n2)cc1)C(C)C,35.5µM*,?,?,25.1µM*,?,22.4µM*
Cc1nc2c(C#N)cnn2c2c1CCN2CC1CCCO1 (centres undefined),-0.2%,-8.3%[59 µM],-4.8,-8.5%,1.0,32.5%
COc1ccc(-c2cn3c(n2)sc2cc(C(=O)Nc4ccc(C)c(C)c4)ccc23)cc1,3.1%,-2.2%[59 µM],.,0.0%,.,52.1%
COc1cc(/C=C2/C(=O)N(c3ccc(Br)cc3)N=C2C)cc(OC)c1OC,39.8µM*,50.1µM*,-1.6,35.5µM*,-3.1,-35.1%
COc1ccccc1NC(=O)c1cccc(S(=O)(=O)N2CCOCC2)c1,8.5%,13.8%[59 µM],0.0,6.2%,29.5,52.2%
CCc1cccc(CC)c1NC(=O)C1CN(S(=O)(=O)c2ccccc2)CCN1S(=O)(=O)c1ccccc1 (centres undefined),-3.3%,?,1.3,-8.6%,2.5,12.8%
CCCC(=O)Nc1ccc2c(c1)COC2=O,-15.4%,-3.3%,5.2,-22.5%,45.3,?
Cc1ccc(C(=O)NCCc2sc(C)nc2C)cc1,-31.4%,5.0%[59 µM],-6.8,-13.9%,5.3,8.5%
COc1ccc(S(=O)(=O)N(CC(C)C)CC(C)C)c2cccnc12,5.3%,?,-8.6,-8.3%,-17.2,16.4%
O=C(OCC(=O)c1ccc(Cl)cc1Cl)c1cnccn1,-4.6%,-38.8%,1.6,-8.3%,-0.8,43.5%
CSc1oc(-c2ccccc2)nc1S(=O)(=O)c1ccc(F)cc1,7.6%,39.8µM*,-22.3,13.8%,-1.0,57.6%
O=C1[O][Bi][O]c2ccccc21,.,3.16µM*,.,.,.,.
COc1ccc(N=Cc2c(O)[nH]c3ccccc23)cc1,-6.7%,-37.9%[59 µM],-9.2,-14.4%,-15.9,7.5%
COc1ccc(N2CCN(C(=O)CSc3nnc(-c4cc5ccccc5cc4O)n3C)CC2)cc1,5.9%,16.8%,?,?,?,-3.5%
Cc1cc2nc3c(=O)[nH]c(=O)nc-3n(CC(O)C(O)C(O)CO)c2cc1C (centres undefined),.,6.31µM*,.,.,.,.
COc1cc(-c2nn3c(C4CCCCC4)nnc3s2)cc(OC)c1OC,1.8%,?,-1.1,-10.1%,-0.4,-11.1%
O=c1c2cc(NC(=S)N3CCCC3)ccc2nc2n1CCCCC2,1.5%,21.0%,-5.9,-0.7%,-7.2,39.8%
COc1cc(C2C(C(=O)c3cccs3)=C(O)C(=O)N2CCN2CCOCC2)cc(OC)c1OC (centres undefined),2.5%,?,4.1,2.1%,-9.6,40.2%
